Screens as filed in PubChem.
Mtb bLac sens: beta-lactam sensitization of Mtb H37Rv, H37Rv; AID 434955, 2010; inhibition, % at 25 µM; 330,000 tested, 0.27% active; M. tuberculosis H37Rv growth with meropenem, percent inhibition; call rule not given here;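 further: growth measured after seven days incubation then overnight dye step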
GDH-TPI counter-1: GDH-TPI coupling enzyme inhibitors, primary screen, artefact control for M. tuberculosis FBA inhibitor project, biochemical, absorbance, full deck | 360,000 tested, 1.2% active | GDH-TPI coupled enzyme counterscreen, NADH absorbance | inhibition, % at 4.8 µM; in the data active means inhibition above about 30%
Mtb FBA inh: Mtb FBA enzyme inhibitors, primary screen, biochemical, fluorescence, strain H37Rv; purified M. tuberculosis FBA, fluorescence read-out; inhibition, % at 1 µM; 360,000 tested, 2.3% active; AID 588726, 2011
Target sequence (P9WQA3 whole entry, looked up): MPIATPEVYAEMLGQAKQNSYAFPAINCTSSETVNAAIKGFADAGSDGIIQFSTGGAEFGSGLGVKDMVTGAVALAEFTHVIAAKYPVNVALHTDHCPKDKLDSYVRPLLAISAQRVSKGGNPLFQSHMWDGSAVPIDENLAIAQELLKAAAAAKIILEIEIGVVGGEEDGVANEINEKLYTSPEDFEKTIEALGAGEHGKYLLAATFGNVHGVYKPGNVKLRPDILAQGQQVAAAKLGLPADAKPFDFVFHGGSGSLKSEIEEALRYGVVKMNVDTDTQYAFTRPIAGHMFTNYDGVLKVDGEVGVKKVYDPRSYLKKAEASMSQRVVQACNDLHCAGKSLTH
CCHFV vOTU inh: CCHFV vOTU protease inhibitors, primary screen, biochemical, Pep-AMC substrate, fluorescence; Crimean-Congo hemorrhagic fever virus L polyprotein viral ovarian tumor (vOTU) protease …; 370,000 tested, 0.55% active; inhibition, % at 11.5 µM; in the data active means inhibition above about 30%
MazEF act: activators of E. coli MazEF toxin-antitoxin RNase, primary screen, biochemical, fluorescence, uHTS | 350,000 tested, 0.32% active | Endoribonuclease toxin MazF (Escherichia coli (strain K12)), P0AE70 | activation, % at 20 µM | FAM/BHQ RNA-DNA oligo cleavage fluorescence, 5 h; in the data active means activation above about 50%
Target sequence (P0AE70 whole entry, looked up): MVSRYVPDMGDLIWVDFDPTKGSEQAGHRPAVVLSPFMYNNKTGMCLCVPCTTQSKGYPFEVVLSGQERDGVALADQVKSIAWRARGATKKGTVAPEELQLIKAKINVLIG
Mtb FBA inh conf: M. tuberculosis aldolase blockers, biochemical, fluorescence, strain H37Rv, confirmation; shares compounds with Mtb FBA inh; purified M. tuberculosis FBA, fluorescence read-out; inhibition, % at 1 µM; 5,600 tested, 78% active
GDH-TPI counter-2: GDH-TPI coupling enzyme inhibitors, artefact control for M. tuberculosis FBA inhibitor project, biochemical, fluorescence, high throughput | shares compounds with Mtb FBA inh | GDH-TPI coupled enzyme counterscreen | inhibition, % at 1 µM | 5,600 tested, 81% active | AID 652141, 2013; in the data active means inhibition above about 10%
A number is an active result; – = inactive; ? = inconclusive; · = no result given; + = active, no number. Sampled rows, rich in hits. Any-hit rate of the full collection: about 4%. Unless noted, no stated cut-off is given here; in the data, active means inhibition above about 27%; inactive means the rest.

SMILES	Mtb bLac sens	GDH-TPI counter-1	Mtb FBA inh	CCHFV vOTU inh	MazEF act	Mtb FBA inh conf	GDH-TPI counter-2
COC[C@@H]1CCCN1c1ccc2c(c1)OCCCN(C1CC1)S2(=O)=O	·	·	·	–	·	·	·
CCOC(=O)CC1(CC(=O)OCC)NC(=O)c2c(C)sc(C(=O)OCC)c2N1	–	–	31	–	–	–	–
COc1ccc2c(c1)CN1C(=O)N(C3CCCC3)S(=O)(=O)CC21 (stereo not given)	·	·	·	–	·	·	·
C/C(=N\NC(=O)c1ccncc1)c1cc2ccccc2oc1=O	–	–	–	–	–	·	·
COc1ccc(C(O)c2ncc(-c3cccc4ccccc34)[nH]2)cc1F (stereo not given)	·	–	40.8	–	·	35.5	35.8
Cc1ccc2nc(C3CCCCC3)c(Cc3ccccc3)n2c1	·	·	28	–	·	–	–
Cc1c(C)c2ccc(OCC(=O)NCCCn3ccnc3)c(C)c2oc1=O	–	–	43.1	–	–	152.6	126.0
Cc1ccc(S(=O)(=O)n2ccc(-c3c(-c4ccc(Cl)cc4)noc3C)n2)cc1	·	·	·	–	·	·	·
CCOC(=O)c1sc2nc(C)nc(NCCc3ccc(S(N)(=O)=O)cc3)c2c1C	–	–	35.5	–	–	95.6	77.9
CCCCNC(=O)c1cc2cc(CC)ccc2[nH]1	–	–	31	–	–	79	65
Cn1c(=O)[nH]c2c(nc(-c3ccc(Cl)cc3)n2C)c1=O	–	–	28.4	–	–	–	–
CC1CCN(S(=O)(=O)c2cn(CC(=O)Nc3cccc(C#N)c3)cn2)CC1	–	–	38.7	–	–	80.0	64.9
CC(=O)Nc1cc(-c2cccc(C(=O)NCCN(C)C)c2)cn2c(-c3ccc(S(C)(=O)=O)cc3)cnc12	·	–	61.2	–	·	+	+
CCOC(=O)c1cn2nc(Oc3ccc(C(=O)OC)cc3)ccc2n1	–	–	99.9	–	–	+	+
Cc1ccc(NC(=O)OC2CC3CC2[C@H]2CCCCN2[C@H]3C)cc1 (stereo not given in full)	·	·	·	–	·	·	·
CCC1(C)Cc2c(sc3[nH]c(=O)[nH]c(=O)c23)CS1 (stereo not given)	–	–	80.0	–	–	71.8	60.8
CC(C)(C)c1ccc(-c2nc(C#N)c(NCCCn3ccnc3)o2)cc1	–	–	40	–	–	108	103
NS(=O)(=O)c1ccc(CCNC(=O)c2coc3ccccc3c2=O)cc1	–	–	27.8	–	–	154.8	98.6
CCc1nc(-c2cc3ccc(C)cc3[nH]c2=O)no1	–	–	30	–	–	91	82
O=c1[nH]c(=S)[nH]c2c1C(c1ccc(Cl)c(Cl)c1)OC(CCc1ccccc1)C2 (stereo not given)	·	·	·	–	·	·	·
CCOc1cc(C2Nc3ccccc3C(=O)N2c2ccccc2OC)ccc1O (stereo not given)	–	–	–	–	–	·	·
O=C(N/N=C/c1c(O)n(C2CC2)c(=S)[nH]c1=O)c1ccccc1O	–	–	–	–	–	·	·
CC(C)(C)C1=Nn2c(nnc2-c2ccc(C(C)(C)C)cc2)SC1	·	·	·	–	·	·	·
CC(=O)Nc1ccc(-c2nc3cc(Cl)ccc3o2)cc1	–	–	29	–	–	+	+
CCOC(=O)c1cc(C#N)c(SCC(=O)O)[nH]c1=O	–	–	42.5	–	–	32.3	22.5
SMILES	Mtb bLac sens	GDH-TPI counter-1	Mtb FBA inh	CCHFV vOTU inh	MazEF act	Mtb FBA inh conf	GDH-TPI counter-2
COCc1cc(C)nc(NCCO)c1C#N	–	–	–	–	–	·	·
O=C(NCCN1CCC(Cc2ccccc2)CC1)C1CCCN(S(=O)(=O)c2ccc([N+](=O)[O-])cc2)C1 (stereo not given)	·	·	·	–	·	·	·
CCOC(=O)N1CCC(N2CCCC(C(=O)c3ccc4cc(OC)ccc4c3)C2)CC1 (stereo not given)	–	–	106.6	–	–	115.7	91.2
CCCn1c(=O)[nH]c(=O)c2c1nc(-c1cccs1)n2CCOC	–	–	89.5	–	–	+	167.3
NS(=O)(=O)c1ccc(CCNC(=O)c2cc(=O)[nH]c3ccccc23)cc1	–	–	–	–	–	·	·
COCc1cc(C)nc(N2CCOCC2)c1C#N	–	–	32	–	–	37	37
Cc1nc2c(C(=O)NCCC(C)C)c[nH]n2c(=O)c1Cl	–	–	–	–	–	·	·
O=S(=O)(CS(=O)(=O)c1ccc(Cl)cc1)c1ccc(Cl)cc1	–	–	–	–	–	·	·
Nc1cc(Cl)nc(N/N=C/c2ccccc2[N+](=O)[O-])n1	–	–	–	–	–	·	·
Cn1cc(C(=O)C(=O)NC2CCCCC2)c2ccccc21	–	–	–	–	–	·	·
CCOC(=O)N1CCC(N2CCCC(C(=O)c3cc(C)c(OC)c(C)c3)C2)CC1 (stereo not given)	–	–	–	–	–	·	·
CC1CCCN(C2=C(NS(=O)(=O)c3ccc(Br)cc3)C(=O)c3ccccc3C2=O)C1 (stereo not given)	–	–	–	–	–	·	·
CCn1ncc(-c2cc(C(=O)O)no2)c1C	–	·	·	–	–	·	·
O=C1CCC2(CCC(c3ccccc3)CC2)N1CCCO (stereo not given)	·	·	·	–	·	·	·
Cc1cc(C)c2nc(-c3ccccn3)cc(C(=O)NCc3cc(C)n(C)n3)c2c1	–	–	76	–	–	68	53
COCC(C)NC(=O)c1ccccc1OC(C)=O (stereo not given)	–	–	34.8	–	–	42.2	37.5
CCCCCCC12C(=Cc3cc(C)ccc31)c1ccccc1C(CC(=O)NCc1ccccc1)N2C(=O)OC (stereo not given)	·	·	·	–	·	·	·
COc1ccc(C(=O)OCCN(C)C2CN(Cc3cn(Cc4cccc(F)c4)nn3)S(=O)(=O)C2)cc1OC (stereo not given)	·	·	·	–	·	·	·
Cc1nn(-c2ccccc2)c2sc(C(=O)NNC(=O)COc3ccccc3)cc12	–	–	–	–	–	·	·
Cc1ccc(NC(=O)OC2CC3CC2[C@H]2CCCCN2[C@H]3Cc2ccccc2)cc1 (stereo not given in full)	·	·	·	–	·	·	·
CCCCN(C)C(=O)CCC(=O)Nc1ccc2nc(N3CCN(C)CC3)cc(C)c2c1	–	–	28.4	–	–	61.1	56.9
O=C1CCC(=O)N1c1nc2nc(-c3ccccc3)cc(-c3ccccc3)n2n1	–	–	66	–	–	89	62
